S1P2 antag: human S1P2 receptor antagonists, primary screen, cell-based; cell-based S1P2 antagonist assay, inhibition at 5 uM; inhibition, % at 5 µM; 97,000 tested, 0.21% active; AID 736, 2007; in the data active = inhibition above about 45%;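 note: CRE beta-lactamase reporter cells expressing human S1P2 stimulated with S1P; 0% = agonist at EC80 alone and 100% = agonist plus reference antagonist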
Target sequence (O95136 whole entry, looked up): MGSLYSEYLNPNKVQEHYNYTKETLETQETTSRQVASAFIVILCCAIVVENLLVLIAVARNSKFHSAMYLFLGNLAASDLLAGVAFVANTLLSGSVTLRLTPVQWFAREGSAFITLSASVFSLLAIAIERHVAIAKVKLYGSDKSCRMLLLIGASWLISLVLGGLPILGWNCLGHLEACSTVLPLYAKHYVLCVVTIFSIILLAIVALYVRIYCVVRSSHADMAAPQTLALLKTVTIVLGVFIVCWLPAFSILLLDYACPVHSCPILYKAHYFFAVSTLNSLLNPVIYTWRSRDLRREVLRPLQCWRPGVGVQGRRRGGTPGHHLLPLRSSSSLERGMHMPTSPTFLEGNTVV
HUVEC tox TNFa: cytotoxicity in TNFa-stimulated HUVEC, primary screen, cytotoxicity control for VCAM1 expression modulator project, imaging, Hoechst nuclei count; cell count reduction, % at 2 µM; 93,000 tested, 0.17% active; HUVEC TNFalpha-stimulated, Hoechst cell count; AID 848, 2007;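 active = cell count reduction exceeding the screen mean by over 5 SD, scaled to untreated wells per plate, cut at about 78% in these data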;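 note: cells counted after 24 h of TNF alpha exposure following the 1 h pretreatment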
E-sel TNF inh: E-selectin induction blockers in HUVEC – imaging, immunofluorescence, high content, primary screen; HUVEC TNFa-induced E-selectin immunofluorescence; inhibition, % at 2 µM; AID 1246, 2008; 120,000 tested, 0.71% active;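 active = inhibition above the batch mean plus 3 SD, and confirmed as a hit on visual image review, cut at about 43% in these data; inconclusive = passes the inhibition cutoff but fails visual image review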;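 note: 0% = TNF-stimulated DMSO wells and 100% = unstimulated control wells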
cytoskel mod: modifiers of F-actin cytoskeleton organization, primary screen, imaging, HUVEC, phalloidin staining, high-content imaging | HUVEC TNFa F-actin phalloidin imaging | inhibition, % at 2 µM | 91,000 tested, 0.18% active | AID 836, 2007;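 active = inhibition above the batch mean plus 3 SD and confirmed as a hit by visual image inspection, cut at about 30% in these data, passing the limit was not always enough; inconclusive = above the inhibition threshold but rejected on visual inspection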
VCAM1 TNFa inh: inhibitors of TNFa-induced VCAM1 expression, primary screen, imaging, HUVEC, TNFa stimulus, immunofluorescence | 95,000 tested, 0.48% active | HUVEC TNFa-induced VCAM-1 immunofluorescence, high-content imaging | inhibition, % at 2 µM;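 active = inhibition above the batch mean plus 3 SD, with images confirmed as a hit by eye, cut at about 37% in these data; inconclusive = inhibition above that limit but hit not confirmed in images; inactive = inhibition not above that limit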;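 note: 0% = TNF-stimulated DMSO wells and 100% = unstimulated control wells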
S1P2 ag: S1P2 receptor agonists, primary screen, cell-based; Sphingosine 1-phosphate receptor 2 (Homo sapiens), O95136; S1P2-expressing cell line, agonist reporter read-out; activation, % at 4.5 µM; 97,000 tested, 0.46% active; in the data active = activation above about 16%;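 note: 0% = vehicle low control and 100% = maximal reference agonist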
* marks the source's active call; other numbers are inactive results; u = inconclusive; x = not tested or not shown. Only some compounds are listed: those with a hit (about 1.6% of all), similar ones and a draw of the others.

SMILES	S1P2 antag	HUVEC tox TNFa	E-sel TNF inh	cytoskel mod	VCAM1 TNFa inh	S1P2 ag
Cc1cc(NC(=O)CSc2ccc3nnc(-c4ccc(F)cc4)n3n2)no1	7	-14	-7	34	8	-4
Cc1ccc2cc(C#N)c(NCCNC(=O)C3CC3)nc2c1C	33	-15	-3	6	9	1
Cn1cc(CNC(=O)/C=C/c2ccc(Cl)cc2)cn1	x	x	23	x	x	x
COC(=O)C1=CN(C)C=C(C(=O)OC)C1c1ccccc1Cl	-24	-16	-18	-30	10	23*
Cc1cccc2nc(CSc3nc4ccc([N+](=O)[O-])cc4[nH]3)c(Br)n12	x	x	-21	x	x	x
CCSc1nc2ccccc2n1C(=O)/C=C\c1ccc(OC)c(OC)c1	20	22	-46	23	94*	-6
COC(=O)/C=C/S(=O)(=O)c1ccc(NC(C)=O)cc1	28	-26	92*	-6	1	-6
Cc1ccc(S(=O)(=O)N[C@H](C(=O)Oc2ccc3c(C(F)(F)F)cc(=O)oc3c2)c2ccccc2)cc1	58*	6	-17	-26	-7	-8
CCOC(=O)c1cc2c(=O)n3ccccc3nc2n(Cc2ccco2)c1=NC(=O)c1cccnc1	7	-17	x	-16	16	2
Cc1ccc(-n2nnc3c(SCC(=O)N4CCN(c5ccccc5)CC4)ncnc32)cc1	6	-11	7	3	92*	-5
Cc1cc(C)nc(SC2=CS(=O)(=O)c3ccccc32)n1	-12	-5	-33	-1	38	-7
CCOc1cc(C(=O)NCc2nnc(SCC(=O)OC)n2C)cc(OCC)c1OCC	x	x	71*	x	x	x
S=C(NCc1cccs1)Nc1cccc(Cl)c1Cl	x	x	81*	x	x	x
CCCCN(CCCC)c1nc(OC)nc(-n2nnc(C(C)=O)c2C)n1	-14	-9	-6	-6	14	2
CCOC(=O)c1cnc(-n2nc(C)cc2C)nc1N1CCOCC1	-2	74	x	-27	92*	0
Cc1cccn2c(=O)c3cc(C(=O)NCCN4CCOCC4)c(=N)n(CCc4ccccc4)c3nc12	-32	17	x	-37	4	39*
O=S(=O)(NCc1ccccc1F)c1cccc(S(=O)(=O)N2CCOCC2)c1	x	x	-21	x	x	x
COc1ccc(OC)c(NC(=O)CSc2ncnc3c2cnn3-c2ccccc2Cl)c1	81*	x	-19	4	-9	-3
CCOc1ccc(/C=C/[N+](=O)[O-])c2ccccc12	2	8	-3	4	27	0
Cc1ccc2nc(-c3ccc(NC(=O)C(C)N4C(=O)c5ccccc5C4=O)cc3)sc2c1 (stereo unspecified)	x	x	-20	x	x	x
O=C1/C(=C/c2cccs2)SC(=S)N1c1ccccc1	15	-9	56*	-2	-2	-9
CCOC(=O)c1cc2c(=O)n3ccccc3nc2n(CCOC)c1=NC(=O)C(C)(C)C	10	-19	x	19	-3	25*
c1ccc(C2OC3c4cccc5cccc(c45)C3N2c2ccccc2)cc1 (stereo unspecified)	-19	-8	19	4	4	0
CCOC(=O)CSc1nc2sc3c(c2c(=O)n1C1CCCCC1)CCN(C)C3	-21	x	-39	-6	14	0
COc1ccc(S(=O)(=O)Nc2cccc(S(=O)(=O)N3CCCCCC3)c2)cc1	x	x	71*	x	x	x
SMILES	S1P2 antag	HUVEC tox TNFa	E-sel TNF inh	cytoskel mod	VCAM1 TNFa inh	S1P2 ag
CC(=O)c1cccc(Nc2nc(-c3cccc([N+](=O)[O-])c3)cs2)c1	-45	-1	-17	-6	39*	0
COC(=O)c1ccc(NC(=S)NC2CCc3ccccc32)cc1 (stereo unspecified)	x	x	15	x	x	x
CN(CCC#N)C(=O)COC(=O)c1ccccc1C(=O)c1ccc(Cl)c([N+](=O)[O-])c1	x	x	100*	x	x	x
Cc1cccc(-n2c(C)nc3c(cnn3-c3ccc(F)cc3)c2=O)c1	18	-53	31	10	-39	-1
C=CCOc1ccc(/C(O)=C2\C(=O)C(=O)N(CCOC)C2c2cccnc2)cc1 (stereo unspecified)	10	-27	-18	0	37	-6
Cc1ccc(C(=O)NCCCn2ccnc2)cn1	-2	-43	15	30*	-5	-6
CCCC1=Nc2cc(C(=O)NCCCOC(C)C)ccc2Sc2ccccc21	-34	-5	47	4	-6	-4
C=CCNC(=O)c1nn2cccnc2c1Cl	-7	92*	-40	u	u	-1
COc1cc(C2Nn3c(nnc3-c3ccccc3OC)S2)ccc1O (stereo unspecified)	4	-44	-32	5	-25	-5
COc1ccc(Cn2c(-c3ccco3)nc3oc4cc(OC)ccc4c(=O)c3c2=O)cc1	13	x	-47	x	x	79*
CCSc1nc(N)nc(-c2cccs2)c1C#N	6	x	x	x	x	-3
CCN(CC)c1ccc2c(C)c(CN3CCOCC3)c(=O)oc2c1	-20	-18	-95	31	-1	26*
Nc1c(C(=O)NCCN2CCOCC2)c2nc3ccccc3nc2n1CCc1ccccc1	-4	4	x	-20	-7	29*
CCOC(=O)c1ccc(CNC(=O)CCC(=O)O)cc1	-38	-1	15	34*	10	-7
Cc1ccc(-n2c(C)cc(C(=O)OCC(=O)N(CC(C)C)C3CCS(=O)(=O)C3)c2C)cc1 (stereo unspecified)	14	-46	-11	12	1	-3
Cc1ccc(S(=O)(=O)N(C)CCCC(=O)Nc2cc(C)ccc2C)cc1	x	x	97*	x	x	x
COc1ccccc1OCCn1cc(C(=O)c2ccco2)c2ccccc21	-13	10	65*	72*	4	-6
CCOC(=O)c1cc2c(C)n(-c3ccc(C)cc3)c(C)c2ccc1=O	1	-16	-16	15	-8	-1
CCCOC(=O)c1ccc(NC(=O)Oc2ccccc2)cc1	21	100*	-4	-22	u	-5
CN1CCN(S(=O)(=O)c2ccc(NC(=O)c3ccc(F)cc3)cc2)CC1	-14	-21	100*	4	-16	-1
COc1cccc(N2CC(C(=O)Nc3nnc(SCC(=O)c4ccccc4)s3)CC2=O)c1 (stereo unspecified)	x	x	61*	x	x	x
Cc1nc(S(=O)(=O)NC2CCCCC2)c(C#N)c(C)c1Cl	-15	-22	-2	6	10	-3

Compound activity from PubChem.
